About 79,000 compounds went through this panel and 15% of them were active in at least one assay; those are over-represented in the sample as a whole. Calls of active or inactive are those of the source. Rule as the data show it: active = growth inhibition above about 70%; inactive = the rest.
Tests used:
[1] = NCI Yeast Anticancer Drug Screen. Data for the rad52 strain (AID 147);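 also: 0% = growth of vehicle-treated control cultures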; conditions: S. cerevisiae rad52 mutant growth inhibition, active compounds read high
How it was run: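 Measured: yeast growth inhibition. System: strain with a defined DNA damage repair alteration. Reference: vehicle-treated control cultures.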

[2] = NCI Yeast Anticancer Drug Screen. Data for the rad50EPP+ strain (AID 151);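 also: 0% = growth of vehicle-treated control cultures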; conditions: S. cerevisiae rad50 mutant strain, active compounds read high
How it was run: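 One strain with a rad50 alteration (rad50EPP+) was compound-treated, its growth then compared to that of vehicle controls.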

[3] = NCI Yeast Anticancer Drug Screen. Data for the mgt1 strain (AID 153); conditions: S. cerevisiae mgt1 mutant growth inhibition, active compounds read high
How it was run: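 After exposure of the mgt1 yeast mutant to compound, growth was measured and reported as inhibition compared with vehicle controls.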

[4] = NCI Yeast Anticancer Drug Screen. Data for the rad50 strain (AID 155);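 also: 0% = growth of vehicle-only cultures of the same strain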; conditions: S. cerevisiae rad50 strain growth inhibition, active compounds read high
How it was run: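 Cells are treated with compound, grown, and their growth is then scored against vehicle-only cultures of the same repair-deficient yeast strain.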

[5] = NCI Yeast Anticancer Drug Screen. Data for the mec2-1 strain (AID 157); conditions: S. cerevisiae mec2-1 strain, active compounds read high
How it was run: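 Test agents were screened against the mec2-1 yeast strain, with defined DNA repair or cell cycle alteration. Growth was scored as inhibition against vehicle-only controls.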

[6] = NCI Yeast Anticancer Drug Screen. Data for the rad14 strain (AID 159);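 also: 0% = growth of vehicle-treated control cultures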; conditions: S. cerevisiae rad14 strain growth inhibition, active compounds read high
How it was run: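 Readout: yeast growth inhibition, referenced to vehicle-only cultures. Strain bears a defined alteration in DNA damage repair.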

[7] = NCI Yeast Anticancer Drug Screen. Data for the sgs1 mgt1 strain (AID 161);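 also: 0% = growth of cultures given vehicle only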; conditions: S. cerevisiae sgs1 mgt1 strain, active compounds read high
How it was run: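 Test agents were incubated with a DNA-repair-mutant yeast strain. Growth was then read and compared against vehicle-treated controls.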

[8] = NCI Yeast Anticancer Drug Screen. Data for the CLN2oe strain (AID 163);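 also: 0% = growth of vehicle-only control cultures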; conditions: S. cerevisiae CLN2oe strain, active compounds read high
How it was run: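 Here, growth inhibition in a cell-cycle-altered yeast strain after compound exposure was quantified against vehicle control growth.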

[9] = NCI Yeast Anticancer Drug Screen. Data for the cln2 rad14 strain (AID 165);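 also: 0% = growth equal to vehicle treated cultures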; conditions: S. cerevisiae cln2 rad14 strain, active compounds read high
How it was run: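 Growth of compound-exposed yeast (cln2 rad14 genotype) measured and expressed as inhibition relative to vehicle.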

[10] = NCI Yeast Anticancer Drug Screen. Data for the bub3 strain (AID 167); conditions: S. cerevisiae bub3 mutant strain, active compounds read high
How it was run: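 Part of a panel of yeast mutants defective in DNA damage repair or cell cycle regulation. Each strain is grown with compound, and inhibition is calculated relative to solvent-treated cultures.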

[11] = NCI Yeast Anticancer Drug Screen. Data for the wt2 strain (AID 169);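 also: 0% = growth of vehicle-treated yeast cultures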; conditions: S. cerevisiae wt2 strain growth inhibition, active compounds read high
How it was run: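 Genetically defined yeast strains from a DNA-repair/cell-cycle panel were used. Compound-exposed yeast growth was measured, and the inhibition was calculated relative to vehicle treatment.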

[12] = NCI Yeast Anticancer Drug Screen. Data for the mlh1 strain (AID 171);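 also: 0% = growth of vehicle-treated control cultures of the same strain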; conditions: S. cerevisiae mlh1 strain growth inhibition, active compounds read high
How it was run: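 Here the genetically defined yeast mutant is grown with each compound, and the extent to which its growth falls below that of vehicle-exposed cells is reported.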

[13] = NCI Yeast Anticancer Drug Screen. Data for the sgs1 strain (AID 173);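 also: 0% = growth of vehicle-only control cultures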; conditions: S. cerevisiae sgs1 mutant, active compounds read high
How it was run: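 Relative growth inhibition, referenced to vehicle, was determined in a yeast strain with a defined alteration affecting DNA damage repair or cell cycle control after compound exposure.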

[14] = NCI Yeast Anticancer Drug Screen. Data for the mlh1 rad18 strain (AID 175); conditions: S. cerevisiae mlh1 rad18 strain growth inhibition, active compounds read high
How it was run: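 In this whole-cell yeast screen, a strain with altered DNA damage repair is challenged with compound, and its growth is measured against matched vehicle-treated controls.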

[15] = at 5.0 µM (retest, dose inferred, filed as 0.5)
[16] = at 50.0 µM (retest, dose inferred, filed as 5.0)

Measured: growth inhibition

O=C(c1ccccc1)C1C(c2ccccc2[N+](=O)[O-])N1C1CCCCC1 (stereo not drawn)
active: [1]; at 33.0 µM 80% | [1]; at 100.0 µM 89% | [2]; at 33.0 µM 80% | [2]; at 100.0 µM 82% | [3]; at 100.0 µM 83% | [4]; at 33.0 µM 71% | [4]; [16] 72% | [4]; at 50.0 µM 96.9% | [4]; at 100.0 µM 84% | [5]; at 50.0 µM 94.7% | [5]; at 100.0 µM 88% | [7]; [16] 75% | [7]; at 50.0 µM 93.6% | [8]; at 100.0 µM 78% | [9]; at 50.0 µM 83.2% | [10]; at 33.0 µM 70% | [10]; [16] 72% | [10]; at 50.0 µM 95% | [10]; at 100.0 µM 87% | [11]; at 100.0 µM 84% | [12]; at 100.0 µM 90% | [13]; at 33.0 µM 85% | [13]; at 100.0 µM 91% | [14]; [16] 80% | [14]; at 50.0 µM 96.2%
inactive: [1]; at 1.2 µM -1% | [1]; at 3.7 µM 7% | [1]; at 11.0 µM 30% | [2]; at 1.2 µM 5% | [2]; at 3.7 µM 19% | [2]; at 11.0 µM 48% | [3]; at 1.2 µM 1% | [3]; at 3.7 µM 2% | [3]; at 11.0 µM 10% | [3]; at 33.0 µM 52% | [4]; at 1.2 µM 2% | [4]; at 3.7 µM 3% | [4]; [15] -2% | [4]; at 11.0 µM 28% | [5]; at 1.2 µM 4% | [5]; at 3.7 µM 10% | [5]; [15] 1% | [5]; at 11.0 µM 23% | [5]; at 33.0 µM 66% | [5]; [16] 58% | [6]; at 1.2 µM -1% | [6]; at 3.7 µM 3% | [6]; at 11.0 µM 7% | [6]; at 33.0 µM 13% | [6]; at 100.0 µM 64% | [7]; [15] 15% | [8]; at 1.2 µM -4% | [8]; at 3.7 µM -2% | [8]; at 11.0 µM 3% | [8]; at 33.0 µM 38% | [9]; [15] -18% | [9]; [16] 13% | [10]; at 1.2 µM -11% | [10]; at 3.7 µM -2% | [10]; [15] -4% | [10]; at 11.0 µM -14% | [11]; at 1.2 µM 1% | [11]; at 3.7 µM 3% | [11]; at 11.0 µM 11% | [11]; at 33.0 µM 62% | [12]; at 1.2 µM 4% | [12]; at 3.7 µM 8% | [12]; at 11.0 µM 19% | [12]; at 33.0 µM 45% | [13]; at 1.2 µM 9% | [13]; at 3.7 µM 21% | [13]; at 11.0 µM 52% | [14]; [15] 0%
